In experiment [1] the target is Metallo-beta-lactamase type 2 (Klebsiella pneumoniae) (UniProt C7C422). Nature of the experiment: qHTS to identify inhibitors of the New Delhi Metallo-beta-lactamase (NDM): assay validation screen against the NCATS LOPAC Collection (AID 1794843).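 Note: nitrocefin turnover by NDM-1 measured as 485 nm absorbance at plateau; series mostly up to about 38 µM.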 The gist of the method:
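NDM-1 at 2 nM final in 50 mM HEPES pH 7.0, 1 uM ZnSO4, 0.01% Tween20, preincubated with LOPAC compounds pinned in DMSO; 50 uM nitrocefin (stock) added. Hydrolysis read as absorbance at 485 nm in the plateau phase.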
(In qHTS, concentration-response curves come from the screen itself.)

In experiment [2] the target is Glutathione peroxidase 1 (Homo sapiens) (UniProt P07203). Briefly: Primary qHTS Assay for Inhibitors of Recombinant Selenoprotein Glutathione Peroxidase 1 (GPX1) (AID 1845191). Note: nearly all actives have a fitted effect of over 65% in size. The method in brief:
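GR-coupled readout: NADPH consumption tracked by fluorescence, ex 340/em 450 nm, at t=0 and after 15 min at RT. Final mix 10 nM GPX1, 1 mM GSH, 0.5 mM CHP, 0.5 mM NADPH, 100 nM GR, 0.01% BSA, following 30 min enzyme–compound preincubation.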

Experiment [3] has as its target Phospholipid hydroperoxide glutathione peroxidase GPX4 (Homo sapiens) (UniProt P36969). Briefly: Primary qHTS Assay for Inhibitors of Recombinant Selenoprotein Glutathione Peroxidase 4 (GPX4) (AID 1845192). Note: nearly all actives have a fitted effect of over 65% in size. Note: potency is the fitted concentration of half-maximal effect. The method in brief:
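Steps: GPX4 plus compound, 30 min RT; add GR/GSH/NADPH master mix; start with cumene hydroperoxide; read 340/450 nm fluorescence at 0 and 15 min. Finals were 200 nM GPX4, 1 mM GSH, 0.5 mM CHP, 0.5 mM NADPH, 100 nM GR.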

Experiment [4] can be described thus: Quantitative High-Throughput drug screen in 47 multiple myeloma cell lines against the NCATS MIPE library collection: FR4_PLB cell viability assay (AID 1918924; note: nearly all actives have a fitted effect of over 35% in size; note: potency is the fitted concentration of half-maximal effect). The gist of the method: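 Steps: seed 500 cells per well; pin-transfer MIPE 4.0 library; incubate 48 h at 37C, 5% CO2, humidified; add CellTiter-Glo, 5 min room temperature; read luminescence.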
Experiment [5] can be described thus: Quantitative High-Throughput drug screen in 47 multiple myeloma cell lines against the NCATS MIPE library collection: AMO1_DSMZ cell viability assay (AID 1918927; note: nearly all actives have a fitted effect of over 30% in size; note: potency is the fitted concentration of half-maximal effect). The gist of the method:
(§1)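 qHTS of the MIPE 4.0 collection: 500 myeloma cells/well, 48 h drug exposure at 37C in 5% CO2, then CellTiter-Glo for 5 min at room temperature before luminescence reading.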

Experiment [6] is described as follows: Quantitative High-Throughput drug screen in 47 multiple myeloma cell lines against the NCATS MIPE library collection: EJM_DSMZ cell viability assay (AID 1918926; note: nearly all actives have a fitted effect of over 30% in size; note: potency is the fitted concentration of half-maximal effect). The gist of the method:
as §1

A short description of experiment [7]: Quantitative High-Throughput drug screen in 47 multiple myeloma cell lines against the NCATS MIPE library collection: Delta47_JCRB cell viability assay (AID 1918925; note: nearly all actives have a fitted effect of over 45% in size; note: potency is the fitted concentration of half-maximal effect). The gist of the method:
as §1

Experiment [8] deals with Luciferin 4-monooxygenase (Photinus pyralis) (UniProt P08659). Nature of the experiment: Primary firefly luciferase (FLuc) qHTS assay for identification of artifact compounds. (AID 1845220). Note: nearly all actives have a fitted effect of over 60% in size. The gist of the method:
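Enzymatic FLuc inhibition assay: compounds pre-exposed to luciferin/ATP (10 uM each) for 15 min, then purified P. pyralis enzyme at 10 nM added. Read-out: luminescence at 5 min.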

For experiment [9], the system named is Nanoluciferase (engineered Oplophorus gracilirostris luciferase). Briefly: Primary Nanoluciferase (NLuc) qHTS assay for identification of artifact compounds. (AID 1845222).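 Note: NLuc secreted into diluted conditioned medium of S16 cells; series mostly up to about 54 µM.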 The gist of the method:
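S16 cell supernatant NLuc, 1:55; cpds qHTS; 15 min RT dark; Nano-Glo substrate 1:100, 5 min; luminescence; Hill fit of % inhibition.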

Experiment [10] is described as follows: Primary redox qHTS assay for identification of artifact compounds. (AID 1845223). The method in brief:
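Redox-cycling detection via DTT (250 uM final) oxidation coupled to Amplex Red (25 uM)/HRP (250 mU/mL) in HBSS. 15 min preincubation plus 30 min after DTT, room temperature. Ex/Em 525/598 nm; 4-parameter Hill fit against DMSO and 10 uM DA3003.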

Experiment [11] is described as follows: Primary fluorescence-based thiol-reactive (MSTI) qHTS assay for identification of artifact compounds. (AID 1845221).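 Note: series mostly up to about 54 µM; thiol-reactive compounds lower the probe fluorescence signal; nearly all actives have a fitted effect of over 65% in size.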 The gist of the method:
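In PBS pH 7.4 with 2% DMSO, each compound met 4 uM MSTI for one hour at ambient temperature, shielded from light, before fluorescence detection.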

The results in this text go back to PubChem BioAssay (NCATS).

Inconclusive results are not listed. Active and inactive are the calls of the source. Calls come from the whole dose curve; as a rule, active = well fitted curve in the direction sought with a large enough effect; inconclusive = small, poorly fitted or top-dose-only effect, or another doubt; inactive = no such curve, though single readings can be large; an effect the other way counts as inactive or inconclusive.

Chain of Metallo-beta-lactamase type 2 (Klebsiella pneumoniae) (C7C422 whole entry, looked up): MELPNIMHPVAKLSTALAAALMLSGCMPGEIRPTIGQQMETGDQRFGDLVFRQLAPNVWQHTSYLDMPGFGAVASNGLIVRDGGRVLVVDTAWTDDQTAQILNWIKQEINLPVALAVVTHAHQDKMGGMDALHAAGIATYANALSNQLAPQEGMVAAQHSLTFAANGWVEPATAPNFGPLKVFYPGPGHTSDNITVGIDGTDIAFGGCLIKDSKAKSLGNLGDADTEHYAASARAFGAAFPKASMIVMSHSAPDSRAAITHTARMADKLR
Chain of Phospholipid hydroperoxide glutathione peroxidase GPX4 (Homo sapiens) (P36969 whole entry, looked up): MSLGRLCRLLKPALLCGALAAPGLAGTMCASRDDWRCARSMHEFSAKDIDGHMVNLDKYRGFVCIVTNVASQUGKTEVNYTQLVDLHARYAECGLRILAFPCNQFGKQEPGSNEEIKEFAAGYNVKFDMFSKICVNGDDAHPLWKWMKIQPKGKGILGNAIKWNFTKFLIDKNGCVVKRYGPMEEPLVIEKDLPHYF
Chain of Glutathione peroxidase 1 (Homo sapiens) (P07203 whole entry, looked up): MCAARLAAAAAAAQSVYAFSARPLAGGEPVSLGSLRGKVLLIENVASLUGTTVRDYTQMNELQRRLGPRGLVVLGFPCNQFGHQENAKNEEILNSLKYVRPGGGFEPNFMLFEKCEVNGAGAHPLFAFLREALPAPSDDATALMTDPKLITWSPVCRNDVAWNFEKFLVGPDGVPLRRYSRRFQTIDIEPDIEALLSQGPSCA

Turning to `NS(=O)(=O)c1cc2c(cc1Cl)NC=NS2(=O)=O`, in [1], the result was inactive. Also, the Potency result in [2], in experiment [3], in experiment [4] and in experiment [5] was “inactive” throughout.

Consider `O=C1CCc2cc(OCCCCc3nnnn3C3CCCCC3)ccc2N1`, for which the result in [1] was inactive. Further, the Potency result in experiment [3], in experiment [4], in experiment [6] and in [5] was “inactive” each time.

As to `O=C(Nc1nc2ccccc2n1CCN1CCOCC1)c1cccc([N+](=O)[O-])c1`, in experiment [1], the result was inactive. In [3], the Potency entry is “inactive”. Moreover, the Potency in experiment [6] and in [5] was 4.18 µM (active) in each case.

Turning to `CC(C)(C)NCC(O)c1ccc(O)c(CO)c1` (configuration not stated), in experiment [1], the result was inactive. For the same compound, the Potency entry in [2], in experiment [3], in [4], in experiment [7], in experiment [6] and in experiment [5] was “inactive” throughout.

Consider `C[C@]12CCC(=O)C=C1CC[C@@H]1[C@@H]2[C@@H](O)C[C@@]2(C)[C@H]1CC[C@]2(O)C(=O)CO`, for which, in experiment [1], the compound was classed as inactive. Further, the Potency entry in experiment [2] and in experiment [3] was “inactive” throughout.

With `O=c1n(CCCN2CCN(c3cccc(Cl)c3)CC2)nc2ccccn12`, the outcome in [1] was inactive. Moreover, the Potency entry in [3], in [6] and in experiment [5] was “inactive” in each case.

For the compound `Cc1cc([C@@H](C)Nc2ccccc2C(=O)O)c2nc(N3CCOCC3)cc(=O)n2c1`, the Potency result in experiment [2] is “inactive”.

Turning to `C1COC(NC(C2CC2)C2CC2)=N1`, the outcome in experiment [1] was inactive. Also, the Potency entry in experiment [2], in [3], in experiment [4] and in experiment [6] was “inactive” in each case.

Take `Clc1cccc(Cl)c1NC1=NCCN1`: the outcome in experiment [1] was inactive. The Potency entry in [2], in [3], in [6] and in experiment [5] was “inactive” throughout.

For the compound `CCOC(=O)N1CCC(=C2c3ccc(Cl)cc3CCc3cccnc32)CC1`, the compound was classed as inactive in experiment [1]. Besides, the Potency result in experiment [2], in [3] and in experiment [5] was “inactive” each time.

As for `NNCCc1ccccc1`, in experiment [1], the result was inactive. In addition, the Potency result in [3], in experiment [7] and in experiment [6] was “inactive” throughout. For the same compound, the Potency is 6.62 µM (active) in experiment [4] and 18.7 µM (active) in experiment [5].

Regarding `OC(CCN1CCCCC1)(c1ccccc1)C1CC2C=CC1C2` (configuration not stated), the compound was called inactive in experiment [1]. Besides, the Potency entry in experiment [2], in experiment [3], in [4], in experiment [7], in experiment [6] and in [5] was “inactive” each time.

Take `CCn1cc(C(=O)O)c(=O)c2cc(F)c(N3CCNC(C)C3)c(F)c21` (configuration not stated): the outcome in experiment [1] was inactive. Moreover, the Potency result in experiment [2], in experiment [3], in experiment [4], in experiment [6] and in experiment [5] was “inactive” each time.

Turning to `NC(N)=NC(=O)c1nc(Cl)c(N)nc1N`, the result in experiment [1] was inactive. Further, the Potency result in experiment [2], in experiment [3] and in experiment [6] was “inactive” in each case. Also, the Potency is 8.33 µM (active) in experiment [7] and 14.8 µM (active) in [5].

Regarding `CC(C[N+](C)(C)C)OC(N)=O` (configuration not stated), in experiment [1], the outcome was inactive. In addition, the Potency entry in experiment [3], in experiment [7], in experiment [6] and in [5] was “inactive” throughout.

Turning to `Cc1cccc(-c2[nH]c(C(C)(C)C)nc2-c2ccc3nccnc3c2)n1`, the compound was called inactive in experiment [1]. In addition, the Potency result in experiment [2] and in [3] was “inactive” throughout. Moreover, in [5], the Potency was 5.26 µM (active).

For the compound `N=c1nc(N2CCCCC2)cc(N)n1O`, in experiment [1], the outcome was inactive. Besides, the Potency entry in [2], in experiment [3], in experiment [4], in experiment [6] and in [5] was “inactive” throughout.

On to `CCC(C)N(C)C(=O)c1cc2ccccc2c(-c2ccccc2Cl)n1` (configuration not stated), for which the outcome in [1] was inactive. Moreover, the Potency result in [3], in [4] and in [6] was “inactive” in each case.

Take `Cc1oncc1C(=O)Nc1ccc(C(F)(F)F)cc1`: the result in experiment [1] was inactive. In addition, the Potency result in experiment [3], in experiment [4] and in experiment [5] was “inactive” in each case. The Potency in experiment [6] was 20.9 µM (active).

Turning to `O=c1[nH]cnc2[nH]ncc12`, in experiment [1], the compound was called inactive. Moreover, the Potency entry in experiment [3], in experiment [4], in experiment [6] and in experiment [5] was “inactive” throughout.

With `CCOc1ccn(-c2ccc(F)cc2)c(=O)c1C(=O)Nc1ccc(Oc2ccnc(N)c2Cl)c(F)c1`, the Potency entry in [2], in experiment [3] and in experiment [8] was “inactive” throughout. In addition, the compound was called inactive in experiment [9] and in experiment [10]. Moreover, the Potency in experiment [4] and in experiment [5] was 18.7 µM (active) throughout.

Consider `CC1(C)CNc2cc(NC(=O)c3cccnc3NCc3ccncc3)ccc21`, for which the Potency entry in [2], in experiment [3] and in experiment [5] was “inactive” each time. Besides, the compound was called inactive in [9] and in [10]. In addition, the Potency in [6] is 2.64 µM (active).

For `O=C(Nc1ccc(F)c(C(F)(F)F)c1)Nc1nnc(-c2ccncc2)s1`, the Potency result in experiment [2], in experiment [3] and in [8] was “inactive” throughout. For the same compound, the call in experiment [9] and in [10] was inactive. In addition, the Potency in [4] was 3.32 µM (active); in [7] it was 2.96 µM (active); in [6], 5.9 µM (active).

On to `COc1ccc(CCN2CCN(CCCc3ccccc3)CC2)cc1OC`, for which the Potency entry in [2], in [3], in experiment [8], in experiment [4] and in experiment [6] was “inactive” in each case. Also, the compound was classed as inactive in experiment [9] and in [10].

As to `COc1cccc2cc(-c3nc(C4CCC(C(=O)O)CC4)n4ncnc(N)c34)[nH]c12` (configuration not stated), the Potency entry in experiment [2], in [3] and in experiment [8] was “inactive” in each case. The outcome in [9] was inactive. Also, the Potency in [4] was 0.187 µM (active); in experiment [7], 0.469 µM (active); in [6] it was 0.187 µM (active); in [5], 0.372 µM (active).

Turning to `COc1nc(-c2ccc3c(c2)OCO3)n(-c2ccc(NC(=O)CSc3ccccc3)cc2)n1`, the Potency entry in experiment [2], in [3], in [8], in experiment [4], in [7] and in [6] was “inactive” each time. Also, the call in [9] and in experiment [10] was inactive.

Regarding `C/C(=C\C(=O)Nc1ccccc1C(=O)O)c1ccc2ccccc2c1`, in experiment [2], the Potency entry is “inactive”. Moreover, the Potency in [3] was 18 µM (active).

As for `O=C1[C@H](Cc2ccc(O)cc2)N2C(=O)CCN(C(=O)NCc3ccccc3)[C@H]2CN1Cc1cccc2ccccc12`, the Potency result in experiment [2] and in experiment [3] was “inactive” each time.

With `COc1ccccc1[C@H](c1cccc2ccccc12)[C@@](C)(C#N)C(=O)N1CCC(c2cccc(C(F)(F)F)c2)CC1`, the Potency result in experiment [2], in experiment [3], in experiment [8] and in experiment [11] was “inactive” throughout. Moreover, the result in experiment [9] and in experiment [10] was inactive. The values for the Potency in experiment [6] and in experiment [5] were 13.2 µM (active) and 2.64 µM (active), respectively.

With `CC(C)c1onc(-c2c(Cl)cccc2Cl)c1COc1ccc(/C=C/c2cccc(C(=O)O)c2)c(Cl)c1`, in [2], the Potency result was “inactive”.

With `COc1cc(F)c(F)c(Nc2ccc(I)cc2F)c1NS(=O)(=O)C1(C[C@H](O)CO)CC1`, the Potency result in experiment [2], in [3], in experiment [8] and in experiment [11] was “inactive” each time. In addition, the call in experiment [9] and in experiment [10] was inactive.

Turning to `COc1c(Cl)cc2c([nH]c3cnccc32)c1NC(=O)c1cccnc1C`, the Potency entry in experiment [2], in experiment [3] and in experiment [8] was “inactive” in each case. Further, the call in [9] and in experiment [10] was inactive. The Potency is 3.72 µM (active) in [6] and 5.26 µM (active) in experiment [5].
